Calls of active or inactive are those of the source. Rule for the calls: active = hit-call score of the fitted dose curve at least 0.9, where 1 is the maximum; inactive = score below 0.9.
The molecules below were run on ATP-citrate lyase (ACLY), ACLY (gene 47) (assay: LTEA_HepaRG_ACLY: Life Technologies and Expression Analysis (LTEA) Assay for ATP-citrate lyase (ACLY) using HepaRG (AID 2283466)). Conditions: mRNA level, 48 h; actives raise or lower the signal.
Description: LTEA_HepaRG is a cell based, multiplexed-readout assay that uses HepaRG, a human liver cell line, with measurements taken at 48 hours after chemical dosing on a 96-well plate.LTEA_HepaRG_ACLY is one of 102 assay component(s) measured in the LTEA HepaRG cell culture assay. It is a marker of Steatosis.Data from the assay component LTEA_HepaRG_ACLY was analyzed into 1 endpoint. This assay endpoint, LTEA_HepaRG_ACLY, was analyzed with bidirectional fitting relative to DMSO as the negative control and baseline of activity. Using a type of inducible reporter, measures of mRNA induction for gain or loss-of-signal activity can be used to understand regulation of transcription factor activity. To generalize the intended target to other relatable targets, this assay endpoint is annotated to the lyase intended target family, where the subfamily is steatosis.
A total of 1060 chemcials from the ToxCast library were tested in eight-point concentration-response experiments. Cell culture and cytotoxicity assays were conducted at Thermo Fisher Scientific's Custom Services facility (Madison, WI). A single lot of human HepaRG cells (Thermo Fisher Scientific, Frederick, MD) was used for the cell culture experiments. 96-well format collagen type I coated plates of human HepaRG cells were prepared using established methods. Briefly, cryopreserved HepaRG cells were thawed, plated at a density of approximately 100,000 cells/well in HepaRG Thaw, Plate, and General Purpose media (HPRG770, Thermo Fisher Scientific), and incubated for 48 hours. 0.5% DMSO was selected as vehicle control to balance the requisite need of DMSO in HepaRG cultures to maintain differentiation (for example, baseline metabolism, proportions of hepatocytes vs. cholangiocytes), while enabling further hepatic receptor pathway activation (for example, PXR and CAR) in response to chemical exposure. 48 hours after plating, the culture medium was replaced with HepaRG Serum-Free Incudtion Media. Cells were exposed to each test chemical in duplicate and maintained in CO2 incubators for another 48 hours. Chemical plates were thawed to room temperature and 200x concentrations of treatment groups were prepared. 8-point conentration-reponse curves were made with the highest exposure at 100 uM, followed by half-log dilutions, all in 0.5% DMSO. Each test plate contained variouse controls, induction positive controls (1mM phenobarbital), cytotoxicity positive controls ([…] aflatoxin B1), vehicle controls (0.5% DMSO), and total lysis controls (0.5% DMSO). Cell morphology images were taken using an Essen IncuCyte FLR automated microscope, with six 96-well plates imaged in about 24 minutes. Images were captured and exported and JPEG files. Spent culture media was transfered to black-well plates for the LDH assay, and remaining media was sorted at -80 C for later use. Cells were treated with RLT buffer and frozen until shipped for gene expression analysis. Total RNA was isolated from the cell suspension in 75 uL of Buffer RLT (Qiagen, Germantown, MD 20874) by Quintiles/Expression Analysis (Durham, NC) using a custom isolation procedure. Total RNA from each plate well was transferred to a preamplification plate. Fluidigm's 96.96 Dynamic ArrayTM (Fluidigm, Amsterdam, the Netherlands) technology was used for gene expression analyses by quantitative reverse transcription polymerase chain reaction (qRT-PCR, performed by Quintiles/Expression Analysis, Durham, NC)89. Standard TaqManTM Assays (Applied Biosystems/ThermoFisher Scientific, Foster City, CA) were used to assess the expression of 93 genes selected based on their selectivity and sensitivity to important hepatic receptors known to be modulated by environmental chemicals; importance in human hepatocyte functionality; and hepatotoxicity. […]
`Cc1cccc(C)c1N` was tested, and the outcome was “inactive”. `Cc1cc2c3c(c1)C(c1ccccc1)=N[C@@H](NC(=O)c1ccncc1)C(=O)N3CC2` was tested, and the AC50 was 74.3 µM (active). For `Cc1ccccc1O`, the outcome was “inactive”. For `NS(=O)(=O)C(F)(F)C(F)(F)C(F)(F)C(F)(F)C(F)(F)C(F)(F)C(F)(F)C(F)(F)F`, the AC50 was 16.4 µM (active). In the case of `CC(C)(O)C(=O)Nc1ccc([N+](=O)[O-])c(C(F)(F)F)c1`, the outcome is reported as “inactive”. With `COS(=O)(=O)OC` the outcome was “inactive”. `Cc1ccccc1CO[C@@H]1C[C@@]2(C(C)C)CC[C@]1(C)O2` was tested, and the outcome was “inactive”. `CCCCCCCCOC(=O)c1ccccc1C(=O)OCCCCCCCC` was tested, and the outcome was “inactive”. With `CCOCCOC(C)=O` the outcome was “inactive”. For `Clc1ccc(Cl)cc1`, the outcome was “inactive”. `c1cc2ccc3cccc4ccc(c1)c2c34` was tested, and the outcome was “inactive”. With `Cc1cccc([N+](=O)[O-])c1` the outcome was “inactive”. With `COc1ccc(O)c(C(C)(C)C)c1` the outcome was “inactive”. With `Oc1c(Cl)c(Cl)c(Cl)c(Cl)c1Cl` the AC50 was 1.61 µM (active). For `C[C@]12CCC(=O)C=C1CC[C@@H]1[C@@H]2CC[C@]2(C)C(=O)CC[C@@H]12`, the AC50 was 88.9 µM (active). With `CCC(=O)O[C@H]1CC[C@H]2[C@@H]3CCC4=CC(=O)CC[C@]4(C)[C@H]3CC[C@]12C` the outcome was “inactive”. `ClC1=C(Cl)[C@]2(Cl)[C@@H]3[C@@H](Cl)[C@H]4O[C@H]4[C@@H]3C1(Cl)C2(Cl)Cl` was tested, and the AC50 was 75 µM (active). With `C=CC(N)=O` the outcome was “inactive”. In the case of `CCCCCCOC(=O)c1ccccc1C(=O)OCCCCCC`, the outcome is reported as “inactive”. In the case of `C[C@]12CCC(=O)C=C1CC[C@@H]1[C@@H]2CC[C@@]2(C)[C@H]1CC[C@]2(C)O`, the AC50 is reported as 45.8 µM (active). For `O=C(N[C@H]1CN2CCC1CC2)c1cc2ccoc2cn1`, the outcome was “inactive”. For `ClC1=C(Cl)[C@]2(Cl)[C@@H]3[C@H]4C[C@H]([C@@H]5O[C@H]45)[C@@H]3[C@@]1(Cl)C2(Cl)Cl`, the outcome was “inactive”. In the case of `CCC(C)c1cc([N+](=O)[O-])cc([N+](=O)[O-])c1O` (stereo not given), the outcome is reported as “inactive”. `O=C(NC(=O)c1c(F)cccc1F)Nc1cc(Cl)c(OC(F)(F)C(F)F)c(Cl)c1` was tested, and the outcome was “inactive”. `c1ccc(-c2ccccc2)cc1` was tested, and the outcome was “inactive”. In the case of `CCOP(=S)(OCC)SCSC(C)(C)C`, the outcome is reported as “inactive”. `CCSC(=O)N(CC)C1CCCCC1` was tested, and the outcome was “inactive”. `CCOC(=O)C(O)(c1ccc(Cl)cc1)c1ccc(Cl)cc1` was tested, and the outcome was “inactive”. In the case of `CCC(C)(c1ccc(O)cc1)c1ccc(O)cc1`, the outcome is reported as “inactive”. With `O=C(O)C(F)(F)C(F)(F)C(F)(F)C(F)(F)C(F)(F)C(F)(F)C(F)(F)C(F)(F)F` the outcome was “inactive”. With `CC(C)(c1ccccc1)c1ccc(O)cc1` the outcome was “inactive”. With `C=CC(=O)NCNC(=O)C=C` the AC50 was 12.7 µM (active). In the case of `CN(C)CCO`, the outcome is reported as “inactive”. `CCC(C)(CC)c1cc(NC(=O)c2c(OC)cccc2OC)on1` was tested, and the outcome was “inactive”. With `O=NN(c1ccccc1)c1ccccc1` the outcome was “inactive”. In the case of `C1CC2OC2CC1C1CO1` (stereo not given), the outcome is reported as “inactive”. For `Cc1ccccc1[N+](=O)[O-]`, the outcome was “inactive”. With `ClC(Cl)=C(c1ccc(Cl)cc1)c1ccc(Cl)cc1` the outcome was “inactive”. In the case of `CN(C)c1nc(=O)n(C2CCCCC2)c(=O)n1C`, the outcome is reported as “inactive”. `Nc1ccc(-c2ccc(N)cc2)cc1` was tested, and the outcome was “inactive”.
